# From article PMC5700166
# Assays:
# Experiment in all cases: protein-binding microarray (PBM); PBM: ~300 nM protein, 6 mM HEPES pH 7.8, 80 mM KCl, 0.5 mM EDTA, 0.5 mM EGTA, 6% glycerol, 35 ng/ul poly-dIdC, 1% milk, 1 h, room temperature; Ap Aiptasia and Nv Nematostella (sea anemones) / Co Capsaspora / Aq Amphimedon (sponge) / Dm Drosophila / Hu human; RHD is the Rel homology domain; high values mean tight binding
# Details in all cases: dsDNA, one strand shown
# GST-Ap-NF-kB RHD = biological target: T1, GST-Ap-NF-kB RHD (Exaiptasia pallida (Aiptasia), UniProt A0A913YAJ5 2-422)
# T1 sequence: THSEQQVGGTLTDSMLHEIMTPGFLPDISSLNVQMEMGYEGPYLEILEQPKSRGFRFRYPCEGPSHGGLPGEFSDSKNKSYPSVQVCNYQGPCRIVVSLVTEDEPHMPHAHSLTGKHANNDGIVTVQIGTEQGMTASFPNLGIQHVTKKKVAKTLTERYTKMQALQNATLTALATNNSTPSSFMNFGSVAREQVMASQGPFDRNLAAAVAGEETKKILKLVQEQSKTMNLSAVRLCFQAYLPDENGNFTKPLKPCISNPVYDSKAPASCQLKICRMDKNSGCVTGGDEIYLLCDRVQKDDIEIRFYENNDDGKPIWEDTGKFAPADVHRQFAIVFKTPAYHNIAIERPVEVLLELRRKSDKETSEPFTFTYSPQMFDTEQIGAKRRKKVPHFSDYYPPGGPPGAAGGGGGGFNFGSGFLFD
# [1] = biological target: T2, GST-Nv-NF-kB (Cys allele) (Nematostella vectensis, UniProt E5G601 2-411)
# T2 sequence: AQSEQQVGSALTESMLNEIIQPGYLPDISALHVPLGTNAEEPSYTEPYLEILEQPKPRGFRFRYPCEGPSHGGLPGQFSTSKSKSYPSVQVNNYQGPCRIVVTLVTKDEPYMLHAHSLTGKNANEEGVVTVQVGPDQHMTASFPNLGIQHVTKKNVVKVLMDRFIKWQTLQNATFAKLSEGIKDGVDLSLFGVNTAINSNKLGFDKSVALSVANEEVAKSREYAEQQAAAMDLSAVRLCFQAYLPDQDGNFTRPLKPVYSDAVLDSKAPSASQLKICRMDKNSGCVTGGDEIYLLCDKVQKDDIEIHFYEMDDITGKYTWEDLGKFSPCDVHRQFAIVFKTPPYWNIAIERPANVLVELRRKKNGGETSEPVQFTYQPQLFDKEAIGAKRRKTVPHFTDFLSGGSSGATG
# GST-Co-NF-kB = biological target: T3, GST-Co-NF-kB (Capsaspora owczarzaki, UniProt F1ARL5 200-546)
# T3 sequence: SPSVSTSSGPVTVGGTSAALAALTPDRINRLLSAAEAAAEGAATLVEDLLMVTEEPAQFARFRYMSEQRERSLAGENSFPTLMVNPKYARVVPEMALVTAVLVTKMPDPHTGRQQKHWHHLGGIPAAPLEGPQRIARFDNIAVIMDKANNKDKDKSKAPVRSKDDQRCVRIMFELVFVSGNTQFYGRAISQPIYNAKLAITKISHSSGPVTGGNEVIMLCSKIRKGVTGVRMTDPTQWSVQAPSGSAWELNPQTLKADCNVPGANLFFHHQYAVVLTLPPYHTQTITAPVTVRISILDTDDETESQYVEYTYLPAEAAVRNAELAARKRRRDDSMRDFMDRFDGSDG
# GST-Dm-Relish = biological target: T4, GST-Dm-Relish (Drosophila melanogaster, UniProt Q94527 99-473)
# T4 sequence: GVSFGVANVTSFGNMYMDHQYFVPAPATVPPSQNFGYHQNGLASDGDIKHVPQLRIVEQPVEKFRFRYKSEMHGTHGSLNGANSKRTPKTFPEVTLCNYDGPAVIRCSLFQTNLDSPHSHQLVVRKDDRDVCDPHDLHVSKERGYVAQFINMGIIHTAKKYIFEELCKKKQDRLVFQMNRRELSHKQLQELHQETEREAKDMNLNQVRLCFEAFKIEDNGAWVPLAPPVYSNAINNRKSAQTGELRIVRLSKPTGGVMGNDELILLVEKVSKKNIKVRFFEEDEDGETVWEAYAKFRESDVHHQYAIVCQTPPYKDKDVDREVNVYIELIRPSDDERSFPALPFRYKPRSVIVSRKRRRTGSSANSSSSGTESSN
# GST-Aq-NF-kB = biological target: T5, GST-Aq-NF-kB (Amphimedon queenslandica, UniProt A9Y5G7 2-389)
# T5 sequence: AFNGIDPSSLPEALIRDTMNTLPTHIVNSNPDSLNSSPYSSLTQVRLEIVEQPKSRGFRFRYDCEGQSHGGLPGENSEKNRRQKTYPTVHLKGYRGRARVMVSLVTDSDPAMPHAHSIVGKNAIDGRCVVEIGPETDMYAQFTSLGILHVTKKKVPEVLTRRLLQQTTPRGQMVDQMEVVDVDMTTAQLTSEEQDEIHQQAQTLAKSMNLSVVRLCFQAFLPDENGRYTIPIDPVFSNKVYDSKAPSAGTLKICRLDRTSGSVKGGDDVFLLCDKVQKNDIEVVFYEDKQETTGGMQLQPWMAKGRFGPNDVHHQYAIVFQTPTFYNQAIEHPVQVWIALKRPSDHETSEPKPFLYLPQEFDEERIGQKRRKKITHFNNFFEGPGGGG
# GST-Hu-p50 = GST-Hu-p50 (Homo sapiens, UniProt P19838 7-356)
# Chain of GST-Hu-p50 (P19838 7-356): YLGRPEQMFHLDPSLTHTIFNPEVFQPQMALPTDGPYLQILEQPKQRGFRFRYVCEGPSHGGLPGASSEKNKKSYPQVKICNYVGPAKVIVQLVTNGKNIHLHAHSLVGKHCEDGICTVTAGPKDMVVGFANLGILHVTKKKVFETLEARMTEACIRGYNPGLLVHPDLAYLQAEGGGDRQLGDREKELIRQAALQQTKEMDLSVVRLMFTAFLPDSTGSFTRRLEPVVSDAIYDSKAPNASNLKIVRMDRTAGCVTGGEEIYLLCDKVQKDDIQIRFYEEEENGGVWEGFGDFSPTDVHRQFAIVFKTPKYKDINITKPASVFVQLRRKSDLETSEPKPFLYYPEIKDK
sequence,measurement,setting,value
CCGATTAACATCAAACGTTCCCCTGATGTTAATCGGGTCTTGATTCGCTTGACGCTGCTG,binding signal,GST-Ap-NF-kB RHD,5.26 z-score
same,binding signal,[1],5.7 z-score
same,binding signal,GST-Co-NF-kB,6.66 z-score
same,binding signal,GST-Dm-Relish,3.29 z-score
same,binding signal,GST-Aq-NF-kB,4.66 z-score
same,binding signal,GST-Hu-p50,4.03 z-score
CCGATTAACATCACTAATCCCCCTGATGTTAATCGGGTCTTGATTCGCTTGACGCTGCTG,binding signal,GST-Ap-NF-kB RHD,6.44 z-score
same,binding signal,[1],5.78 z-score
same,binding signal,GST-Co-NF-kB,5.81 z-score
same,binding signal,GST-Dm-Relish,5.13 z-score
same,binding signal,GST-Aq-NF-kB,4.99 z-score
same,binding signal,GST-Hu-p50,6.23 z-score
CCGATTAACATCAGGAAATACCCTGATGTTAATCGGGTCTTGATTCGCTTGACGCTGCTG,binding signal,GST-Ap-NF-kB RHD,6.05 z-score
same,binding signal,[1],8.7 z-score
same,binding signal,GST-Co-NF-kB,1.14 z-score
same,binding signal,GST-Dm-Relish,7.3 z-score
same,binding signal,GST-Aq-NF-kB,9.37 z-score
same,binding signal,GST-Hu-p50,6.12 z-score
CCGATTAACATCAACACTCCCCCTGATGTTAATCGGGTCTTGATTCGCTTGACGCTGCTG,binding signal,GST-Ap-NF-kB RHD,5.32 z-score
same,binding signal,[1],4.24 z-score
same,binding signal,GST-Co-NF-kB,5.26 z-score
same,binding signal,GST-Dm-Relish,2.43 z-score
same,binding signal,GST-Aq-NF-kB,4.25 z-score
same,binding signal,GST-Hu-p50,5.34 z-score
CCGATTAACATCAAGGGGGATACTGATGTTAATCGGGTCTTGATTCGCTTGACGCTGCTG,binding signal,GST-Ap-NF-kB RHD,6.74 z-score
same,binding signal,[1],4.59 z-score
same,binding signal,GST-Co-NF-kB,4.72 z-score
same,binding signal,GST-Dm-Relish,3.41 z-score
same,binding signal,GST-Aq-NF-kB,4.99 z-score
same,binding signal,GST-Hu-p50,5.48 z-score
CCGATTAACATCAGGAGTCCCCCTGATGTTAATCGGGTCTTGATTCGCTTGACGCTGCTG,binding signal,GST-Ap-NF-kB RHD,8.32 z-score
same,binding signal,[1],6.17 z-score
same,binding signal,GST-Co-NF-kB,4.42 z-score
same,binding signal,GST-Dm-Relish,8.71 z-score
same,binding signal,GST-Aq-NF-kB,6.95 z-score
same,binding signal,GST-Hu-p50,5.55 z-score
CCGATTAACATCAAGAGTCCCCCTGATGTTAATCGGGTCTTGATTCGCTTGACGCTGCTG,binding signal,GST-Ap-NF-kB RHD,7.54 z-score
same,binding signal,[1],5.23 z-score
same,binding signal,GST-Co-NF-kB,5.05 z-score
same,binding signal,GST-Dm-Relish,5.74 z-score
same,binding signal,GST-Aq-NF-kB,5.26 z-score
same,binding signal,GST-Hu-p50,5.46 z-score
CCGATTAACATCAGGGCTCCCCCTGATGTTAATCGGGTCTTGATTCGCTTGACGCTGCTG,binding signal,GST-Ap-NF-kB RHD,7.08 z-score
same,binding signal,[1],5.82 z-score
same,binding signal,GST-Co-NF-kB,4.76 z-score
same,binding signal,GST-Dm-Relish,7.28 z-score
same,binding signal,GST-Aq-NF-kB,8.12 z-score
same,binding signal,GST-Hu-p50,5.6 z-score
CCGATTAACATCAGGGGGTTGCATGATGTTAATCGGGTCTTGATTCGCTTGACGCTGCTG,binding signal,GST-Ap-NF-kB RHD,5.29 z-score
same,binding signal,[1],3.67 z-score
same,binding signal,GST-Co-NF-kB,2.22 z-score
same,binding signal,GST-Dm-Relish,4.83 z-score
same,binding signal,GST-Aq-NF-kB,4.08 z-score
same,binding signal,GST-Hu-p50,5.29 z-score
CCGATTAACATCAAATTCCCTTATGATGTTAATCGGGTCTTGATTCGCTTGACGCTGCTG,binding signal,GST-Ap-NF-kB RHD,3.4 z-score
same,binding signal,[1],5.97 z-score
same,binding signal,GST-Co-NF-kB,2.16 z-score
same,binding signal,GST-Dm-Relish,3.37 z-score
same,binding signal,GST-Aq-NF-kB,5.01 z-score
same,binding signal,GST-Hu-p50,4.42 z-score
CCGATTAACATCACTAAACCCCCTGATGTTAATCGGGTCTTGATTCGCTTGACGCTGCTG,binding signal,GST-Ap-NF-kB RHD,6.72 z-score
same,binding signal,[1],4.83 z-score
same,binding signal,GST-Co-NF-kB,3.32 z-score
same,binding signal,GST-Dm-Relish,7.51 z-score
same,binding signal,GST-Aq-NF-kB,4.92 z-score
same,binding signal,GST-Hu-p50,6.25 z-score
CCGATTAACATCAATCCACCCCCTGATGTTAATCGGGTCTTGATTCGCTTGACGCTGCTG,binding signal,GST-Ap-NF-kB RHD,3.95 z-score
same,binding signal,[1],3.33 z-score
same,binding signal,GST-Co-NF-kB,4.65 z-score
same,binding signal,GST-Dm-Relish,2.99 z-score
same,binding signal,GST-Aq-NF-kB,3.63 z-score
same,binding signal,GST-Hu-p50,4.45 z-score
CCGATTAACATCAAGGGGGGAACTGATGTTAATCGGGTCTTGATTCGCTTGACGCTGCTG,binding signal,GST-Ap-NF-kB RHD,6.46 z-score
same,binding signal,[1],5.69 z-score
same,binding signal,GST-Co-NF-kB,7.52 z-score
same,binding signal,GST-Dm-Relish,3.7 z-score
same,binding signal,GST-Aq-NF-kB,5.19 z-score
same,binding signal,GST-Hu-p50,5.52 z-score
